A selection: hits, their analogues and other compounds. The true share with any hit is near 2.1%.
FUS yeast rescue – rescues growth of FUS-expressing yeast | S. cerevisiae FUS-expressing, growth rescue, OD600, 24 h | Potency, µM (top dose mostly 76.6 µM), hits mostly activators | 390,000 tested, 0.24% active; note: nearly all actives have a fitted effect of over 55% in size
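Quantitative HTS measuring growth restoration of FUS-toxic yeast. Galactose-induced cells (OD 0.005) were exposed 24hr at 30C to compounds at several concentrations, then absorbance at 600 nm was recorded.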
aSyn yeast inh – alpha-synuclein toxicity inhibition in yeast. Yeast expressing alpha-synuclein, growth rescue, BacTiter-Glo, 24 h. Potency, µM (titrated, usually from 46.1 µM), usual class: activators. 370,000 tested, 0.14% active. AID 652106; note: nearly all actives have a fitted effect of over 65% in size
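Readout is rescue of growth in alpha-synuclein-expressing yeast, so inhibitors of toxicity appear as activators. Growth after 24 hr at 30 deg C in galactose medium is quantified by luminescence.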
Abeta rescue – A-beta toxicity reversal in yeast; yeast expressing A-beta42, growth rescue, OD600, 48 h; response scale: 0% DMSO, 100% iron-clioquinol control; Potency, µM (highest dose often 46.1 µM), most hits filed as activators; 410,000 tested, 0.063% active; note: nearly all actives have a fitted effect of over 55% in size
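Yeast A-beta toxicity model in growth medium with pinned compounds, 48 h at 30 C; growth read as absorbance at 600 nm. Normalized to FeCl3/clioquinol equimolar mix (positive) and DMSO (negative).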
TDP43 rescue – TDP-43 toxicity inhibition in yeast. AID 652104. 410,000 tested, 1.8% active. Potency, µM (highest dose often 46.1 µM), most hits filed as activators. TDP-43 expressing yeast growth rescue, BacTiter-Glo, 24 h; note: nearly all actives have a fitted effect of over 50% in size
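In this qHTS, compounds that restore growth of yeast expressing TDP-43 appear as activators. Cells (OD600=0.02, galactose medium, raffinose-pregrown) are incubated with compound 24 hr at 30 deg C and growth is quantified by BacTiter-Glo.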
Hits are given with their value; 0 = inactive; ? = inconclusive; - = no result given. Calls come from the whole dose curve; as a rule, active = well fitted curve in the direction sought with a large enough effect; inconclusive = small, poorly fitted or top-dose-only effect, or another doubt; inactive = no such curve, though single readings can be large; an effect the other way counts as inactive or inconclusive.

SMILES	FUS yeast rescue	aSyn yeast inh	Abeta rescue	TDP43 rescue
CCOc1ccccc1C(=O)Nc1ccccc1O	0	0	0	14.1µM
CCCCN1C(=O)C2(OCCCO2)c2cccc(C)c21	0	0	0	20µM
CC1(C(=O)NCc2ccc(Cl)cc2)CCN1C(=O)Cc1cccc2ccccc12 (configuration not stated)	0	?	0	35µM
COc1ccccc1C(=O)NCCSCc1ccccc1Cl	0	0	0	13µM
CC(C)Oc1ccc(F)cc1-c1cc(C(=O)NCc2cccs2)[nH]n1	?	0	0	35µM
CC(C)(C)NC(=O)C(c1cccnc1)N(C(=O)c1cnc[nH]1)c1ccc(C(C)(C)C)cc1 (configuration not stated)	0	-	-	-
COc1ccc(C2=CC(=O)CC(c3ccccc3)C2)cc1 (configuration not stated)	0	0	0	18µM
Cc1ccc(SCCNC(=O)c2ccc(C)c(S(=O)(=O)Nc3cccc(C)c3)c2)cc1	32µM	0	0	0
CCOCC(=O)Nc1nc2ccc(OCC)cc2s1	0	0	0	0
COc1cccc(Cn2cc(COC(=O)N3CCCC3)nn2)c1	0	-	-	-
CC(=O)N(O)c1ccc(/C=C2\C=Cc3ccccc32)cc1	-	0	-	-
CCc1ccc(-c2ccc(C(=O)O)cc2)nc1	0	0	0	35.5µM
COc1ccc2c(c1)c1c(c(=O)n(Cc3ccccc3)c(=O)n1Cc1cccc(Cl)c1)n2C	0	-	0	0
O=S(=O)(Oc1ccccc1)c1ccc(Cl)c(Cl)c1	0	0	0	0
O=C(CSCc1ccccc1Br)N/N=C/c1ccc2c(c1)OCO2	-	0	0	18µM
Cc1nc2ccc(NS(=O)(=O)c3c(F)cc(F)cc3Br)cc2s1	0	?	0	15.8µM
Cc1cc(/C=C/C(=O)O)c(C)n1-c1ccc(Cl)cc1	0	10µM	0	?
O=C(CSc1nnc(CNC(=O)c2ccccc2)n1-c1cccc(Cl)c1)Nc1ccccc1F	0	-	0	0
O=C(Nc1cc(Cl)cc(Cl)c1)c1cnn2c1NC(=C1CC1)C=C2C(F)F	-	0	-	-
O=C(NC1CCCCCC1)c1ccc(CS(=O)(=O)Cc2ccccc2F)o1	0	0	0	0
Cc1noc(/C=C/N(C)C)c1S(=O)(=O)N1CCCC(C(=O)Nc2ccc3c(c2)OCO3)C1 (configuration not stated)	5.6µM	0	0	0
COc1cc2c(c(OC)c1)[C@H](/C=C/c1ccccc1)[C@@H]([C@H](O)CO)OC2	0	-	-	-
O=C(Cc1cccs1)Nc1ccc(F)c(F)c1	0	0	0	?
CCc1nnc(NC(=O)c2ccc3ccccc3n2)s1	0	0	0	31.6µM
O=C(C[n+]1ccccc1Cl)c1ccc2c(c1)CCCC2	-	0	-	-
SMILES	FUS yeast rescue	aSyn yeast inh	Abeta rescue	TDP43 rescue
COc1ccc(-n2c(COc3ccccc3)nnc2SCc2nc3ccccc3[nH]2)cc1	0	-	-	-
COc1cc(CN2C(=O)C(CCc3ccccc3)ON=C2c2cnccn2)cc(OC)c1 (configuration not stated)	0	0	0	35.5µM
Clc1ccc(-n2c(Cc3cccs3)nnc2SC/C=C/c2ccccc2)cc1	0	-	-	-
CC(C)Cc1nnc(NC(=O)c2ccc3c(c2)OCCO3)s1	0	0	0	20µM
O=C(O)c1ccc([N+](=O)[O-])cc1-c1cc([N+](=O)[O-])ccc1C(=O)O	0	0	0	0
Cc1ccc(S(=O)(=O)c2cn(CC(=O)Nc3ccc4c(c3)OCO4)c3ccc(C)cc3c2=O)cc1	0	-	0	0
Cc1ccc(S(=O)(=O)N2[C@@H](c3ccc(F)cc3)C(C(=O)O)=CC[C@H]2c2cccc(C)c2)cc1	0	0	0	31.6µM
C=CCN1C(=O)[C@@H](CC(=O)NCc2cccs2)[C@]2(C(=O)OC)CCCCC=C12	0	-	-	-
CN(CC(=O)Nc1cccc(Cl)c1)S(=O)(=O)/C=C/c1ccccc1	0	?	0	18µM
CCOc1ccc(C2=CC(=O)C[C@H](c3ccc(OC)cc3)C2)cc1	0	0	0	13µM
O=C(Cc1cccs1)NNC(=S)NCc1ccc(Cl)cc1	0	0	0	0
CCOc1ccc(CNC(=O)c2c(C)nn(-c3ccc(F)cc3)c2-n2cccc2)cc1	0	0	0	14µM
O=C(Nc1ccc(S(=O)(=O)Nc2ncccn2)cc1)c1nn(Cc2ccccc2)c(=O)c2ccccc12	0	0	0	0

Bioassay records (PubChem)
